Screening data: PubChem, several laboratories
TIM10 inh: growth inhibitors of isogenic TIM10 control yeast, primary screen, counter-screen for tim10-1 yeast inhibitor project, luminescence, uHTS. S. cerevisiae TIM10 strain growth, BacTiter-Glo luminescence, 24 h. inhibition, % at 10 µM. hit rate 1.4% among 330,000;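 active = inhibition of 40% or more at the single tested concentration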;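 also: wild-type TIM10 isogenic control strain grown at permissive 25 °C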
tim10-1 inh: growth inhibitors of tim10-1 mutant yeast, primary screen, luminescence, uHTS | inhibition, % at 20 µM | S. cerevisiae tim10-1 ts strain growth, BacTiter-Glo, 24 h | hit rate 2.2% among 330,000;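 active = inhibition of at least 40%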;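 also: mutant grown at 25 °C; 0% = DMSO wells with yeast and 100% = wells holding no yeast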
SKKanGAS inh: S. pyogenes SKKanGAS growth inhibitors in kanamycin, primary screen, streptokinase expression inhibitor project, SKKanGAS strain, BacTiter-Glo luminescence; 6 h; inhibition, % at 7.5 µM; hit rate 1.3% among 300,000;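 active = mean replicate score, as percent of positive control median, at least 50; inconclusive = mean below 50 but one replicate at or above 50; inactive = mean and every replicate below 50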;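 also: strain carries kanamycin resistance gene driven by streptokinase promoter and grows in 40 µg/ml kanamycin; loss of luminescence reflects streptokinase promoter inhibition or plain growth inhibition; 0% = median of DMSO wells and 100% = positive control at its reference dose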
tim23-1 inh: growth inhibitors of tim23-1 mutant yeast, primary screen, luminescence, uHTS | S. cerevisiae tim23-1 growth, BacTiter-Glo luminescence, 24 h | inhibition, % at 20 µM | hit rate 1.3% among 330,000;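 active = growth inhibition of the mutant yeast at or above 50%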;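 also: temperature-sensitive mutant grown at 25 °C; plate controls were DMSO-treated mutant yeast for no effect and medium wells lacking yeast for full effect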
PfHsp90 yeast 2: growth inhibition of PfHsp90-expressing yeast, primary screen, antimalarial PfHsp90 inhibitor project, S. cerevisiae, BacTiter-Glo luminescence, single point, set 2. BacTiter-Glo ATP, 48 h; yeast lacking PDR1 and PDR3 efflux regulators. inhibition, % at 9.4 µM. hit rate 0.32% among 310,000. AID 504621, 2011;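 active = every replicate shows inhibition above about 80%, whatever the replicate mean, limit read from the data; inconclusive = mean inhibition reaches the set limit but some replicate falls short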;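 also: 0% = DMSO neutral controls and 100% = 20 µM radicicol positive controls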
tim10-1 conf: growth inhibitors of tim10-1 mutant yeast, confirmation, single concentration, luminescence, S. cerevisiae | shares compounds with tim10-1 inh | S. cerevisiae tim10-1 ts strain growth, BacTiter-Glo, 24 h | inhibition, % at 20 µM | hit rate 56% among 7,400 | AID 463213, 2010;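 active = inhibition of yeast growth at or above a set limit in either of two repeat tests at 20 µM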;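 also: tim10-1 mutant grown at permissive 25 °C to find synthetic lethal compounds; 0% = DMSO yeast wells and 100% = medium wells without yeast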
TIM10 conf: growth inhibitors of wild-type TIM10 yeast, confirmation, counter-screen for tim10-1 synthetic lethality project, single concentration, luminescence, S. cerevisiae; S. cerevisiae tim10 strain growth, BacTiter-Glo luminescence, 24 h; shares compounds with TIM10 inh; hit rate 63% among 4,600; inhibition, % at 10 µM; AID 463215, 2010;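 active = inhibition of yeast growth at or above a set limit in either of two replicates at 10 µM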;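 also: this counterscreen used the strain with wild-type TIM10; 0% = yeast with DMSO and 100% = medium wells lacking yeast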
Numbers without * were called inactive; ? = inconclusive; nt = no result given; ! = not active in a repeat. This is a sample that favours compounds with a hit; in the whole collection about 4.4% have one here.

SMILES | TIM10 inh | tim10-1 inh | SKKanGAS inh | tim23-1 inh | PfHsp90 yeast 2 | tim10-1 conf | TIM10 conf
CCCc1ccc(C2=Nn3c(nnc3C(C)C)SC2)cc1 | 34 | 9 | -2 | 46 | 12 | nt | nt
CCn1c(SCc2ccc(Cl)cc2)nc2nc3c(cc2c1=O)CCCC3 | 16 | 12 | 25 | 27 | -9 | nt | nt
COCC(=O)NNC(=O)c1ccccc1OC | -6 | 4 | -8 | -7 | -7 | nt | nt
COc1cc(Nc2c3ccccc3nc3ccccc23)cc(OC)c1OC | 60* | 78* | -3 | 38 | -28 | 76* | 38*
Cc1nn(-c2ccccc2)c(C)c1/C=N/n1c(-c2ccc(C(C)(C)C)cc2)n[nH]c1=S | 44* | 47* | 87* | 46 | -15 | 33* | 44*
Cc1ccc2nc(-c3ccc(Br)o3)oc(=O)c2c1 | 48* | 41* | 3 | 50 | -1 | 35* | 33*
O=C(Nc1cc(Sc2ccccn2)cc([N+](=O)[O-])c1)c1cccc(Cl)c1 | 54* | 42* | 14 | 38 | -12 | 34* | -1
COc1ccc(-n2c(=O)c3c4c(sc3n3c(=S)[nH]nc23)CCCC4)cc1 | 48* | 40 | 18 | 30 | -28 | 37* | 18
COc1ccc(-c2cc(C(=O)N3CCN(C(c4ccccc4)c4ccccc4)CC3)no2)cc1OC | 56* | 51* | 3 | 33 | -17 | 60* | 45*
O=C1N/C(=N\N=C\c2ccc3ncccc3c2)SC1Cc1ccc(SC(F)F)cc1 (stereo not drawn) | 1 | 3 | nt | 5 | 1 | nt | nt
O=C(NC12CC3CC(CC(C3)C1)C2)c1ccccc1 | 8 | 26 | 6 | 7 | 7 | nt | nt
Cc1ccc(N(CC(=O)Nc2cccc(C)c2)S(=O)(=O)c2cccc3nonc23)cc1 | 44* | 42* | 8 | 18 | -10 | 33* | 39*
Cc1nc(NCCc2ccc(O)cc2)c2nnn(Cc3ccccc3)c2n1 | 0 | 19 | 9 | 15 | 8 | nt | nt
CC(=O)N1CCc2cc(S(=O)(=O)CCC(=O)N(C)Cc3ccco3)ccc21 | 8 | -4 | -5 | -3 | 4 | nt | nt
Cc1cc(NC(=O)COC(=O)c2ccc(OC(F)(F)F)cc2)no1 | -2 | 8 | nt | 14 | 14 | nt | nt
CCN(CC(=O)NCc1ccc(F)cc1)C(=O)COc1ccccc1[N+](=O)[O-] | -6 | -10 | nt | -5 | 28 | nt | nt
NS(=O)(=O)c1cccc(NC(=O)COC(=O)CSCc2ccccc2)c1 | 8 | 16 | nt | 15 | -3 | nt | nt
Cc1cccc(N2CCN(C3=NC(=O)C(Cc4ccccc4)S3)CC2)c1 (stereo not drawn) | 8 | 39 | -9 | 37 | -29 | nt | nt
CCOc1ccc(C2/C(=C(\O)c3ccc4c(c3)OCCO4)C(=O)C(=O)N2CCN2CCOCC2)cc1OC (stereo not drawn) | -7 | -23 | nt | -1 | 8 | nt | nt
CC(C)NC(=S)N/N=C/c1sc(N2CCCCC2)nc1-c1cccs1 | 50* | 53* | 7 | 47 | -37 | 48* | 35*
N/N=C(/Cc1nc2ccccc2[nH]1)c1ccc([N+](=O)[O-])cc1 | 51* | 42* | 12 | 28 | 12 | 50* | 58*
CCOC(=O)C(C(=O)OCC)C(Nc1ccc(Br)cc1)c1ccccc1 (stereo not drawn) | 51* | 51* | -3 | 45 | 12 | 39* | 52*
O=C(Nc1ccc(Cl)c(C(F)(F)F)c1)c1ccco1 | 51* | 46* | nt | 44 | -52 | 56* | 12
Cc1nc(N2CCC(C)CC2)c2oc3ccccc3c2n1 | 46* | 49* | 13 | 46 | -6 | 27 | 47*
